The values below come from PubChem BioAssay (Tox21).

Records with an inconclusive call do not appear. Active and inactive are the calls of the source. The call rests on the fitted dose curve; in most records, active means well fitted cell-killing curve with a large enough effect in the repeat runs; inconclusive means weak or mixed curves, or effect the other way; inactive means flat fitted curve, though single readings scatter.

This assay can be described thus: qHTS assay to identify small molecule agonists of the TGF-beta/Smad signaling pathway - cell viability counter screen (AID 1346829). Further: top concentration of the series differs between compounds; nearly all actives have a fitted effect of over 45% in size. Conditions: SBE-bla HEK293T viability, CellTiter-Glo luminescence, 5 h; series mostly up to 76.8 µM. From the text: National Center for Advancing Translational Sciences [NCATS]
NIH Chemical Genomics Center [NCGC]
U.S. Environmental Protection Agency [EPA]
National Institutes of Environmental Health Sciences [NIEHS]
National Toxicology Program [NTP]
U.S. Food and Drug Administration [FDA]
Transforming growth factor beta (TGF-beta) superfamily consists of a large number of structurally related dimeric proteins that act as hormones or local mediators in regulating a wide range of biological functions. This superfamily includes TGF-betas themselves, the bone morphogenetic proteins (BMPs) and the activins. These ligands induce oligomerization of serine/threonine receptor kinases and phosphorylate the cytoplasmic signaling molecules of Smad protein family. CellSensor SBE-bla HEK 293T cell line (Life Technologies, Carlsbad, CA), responsive to TGF-beta was used to screen Tox21 10K compound library for identification of agonists/antagonists of the Smad signaling pathway. This cell line contains a beta-lactamase reporter gene under control of the Smad binding element (SBE) stably integrated into HEK 293T cells. Also cytotoxicity of the compounds was tested in parallel by measuring the cell viability using CellTiter-Glo assay system in the same wells.
Tox21 Assay Protocol Summary:
SBE-bla HEK 293T cells were dispensed at 4,000/well in 6 uL of assay medium into black wall/clear-bottom 1536-well plates using a Multidrop Combi (ThermoFisher Scientific, Waltham, MA) dispenser. After the assay plates were incubated at 37 C and 5% CO2 for an overnight, 23 nL of compounds dissolved in DMSO, positive controls or DMSO only was transferred to the assay plate by a Pintool station (Kalypsys, San Diego, CA). The assay plates were incubated at 37 C and 5% CO2 for 5 hr. One uL of LiveBLAzer B/G FRET substrate (Life Technologies) was added using a Flying Reagent Dispenser (FRD, Aurora Discovery, San Diego, CA) and the plates were incubated at room temperature for 2 hr. Fluorescence intensity (405 nm excitation, 460 nm and 530 nm emissions) was measured using an Envision plate reader (PerkinElmer, Shelton, CT). For cytotoxicity read, 4 uL of CellTiter-Glo reagent (Promega Corporation, Madison, WI) was added to each well of the assay plates using FRD. After 30min incubation at room temperature, the luminescence intensity was measured using ViewLux plate reader (PerkinElmer).
Consider `O=P(O)(OCc1ccccc1)OCc1ccccc1`, for which the compound was classed as inactive.
As for `COc1cccc(N(C)C(=S)Oc2ccc3c(c2)CCCC3)n1`, the outcome was inactive.
`Cn1c(=O)cc(Oc2ccc(F)cc2F)c2cnc(NCC(C)(C)O)nc21`: the compound was called inactive.
Consider `C=C(C)C(=O)OCC`, for which the outcome was inactive.
As for `c1ccc(C(O[C@H]2CCCN(CCc3ccc4c(c3)OCO4)C2)c2ccccc2)cc1`, the compound was called inactive.
The value for `CCOc1ccc(O)cc1` was “inactive”; that for `C=CC(=O)OCCOCCOC(=O)C=C` was “inactive”.
For `CCO[C@H](Cc1ccc(OCCc2ccc(OS(C)(=O)=O)cc2)cc1)C(=O)O`, the outcome was inactive.
As for `Clc1ccc(Cn2c(CN3CCCC3)nc3ccccc32)cc1`, the result was inactive.
Take `CCOC(=O)c1cccnc1`: the call was inactive.
On to `COC(C)(C)CCO`, for which the call was inactive.
As for `CC(C)OC(=O)C(C)N(C(=O)c1ccccc1)c1ccc(F)c(Cl)c1` (stereo not given), the compound was classed as inactive.
As for `CCCOC(C(=O)OC1CCN(C)CC1)(c1ccccc1)c1ccccc1`, the compound was called inactive.
Regarding `CC(C)O.CC(C)O.CCOC(=O)/C=C(\C)O.CCOC(=O)/C=C(\C)O.[Ti]`, the outcome was inactive.
Consider `O=C1OC(CN2CCOCC2)CN1/N=C/c1ccc([N+](=O)[O-])o1` (stereo not given), for which the outcome was inactive.
Regarding `C[N+]1(C)CCC(OC(=O)C(O)(c2ccccc2)C2CCCC2)C1` (stereo not given), the outcome was inactive.
Take `NC(=O)C(c1ccccc1)(c1ccccc1)[C@@H]1CCN(CCc2ccc3c(c2)CCO3)C1`: the compound was classed as inactive.
Consider `CN1CCC(N(Cc2cccs2)c2ccccc2)CC1`, for which the compound was called inactive.
Turning to `O=C(NCC1CN(c2ccc(N3CCOCC3=O)cc2)C(=O)O1)c1ccc(Cl)s1` (stereo not given), the result was inactive.
On to `CC(C)(C)OCC1CO1` (stereo not given), for which the compound was classed as inactive.
Then `CCCCCCCCCCCCCCCCOS(=O)(=O)O`, with “inactive”.
For `CN(C)CCN(Cc1ccc(Cl)cc1)c1ccccn1`, the compound was called inactive.
Then `O=[N+]([O-])c1cccc(S(=O)(=O)O)c1`, with “inactive”; and `C=C(C)C(=O)OCCOCC`, with “inactive”.
`CCCCCCCCO[C@@H]1O[C@H](CO)[C@@H](O)[C@H](O)[C@H]1O`: the compound was classed as inactive.
Turning to `CCCNCC(O)COc1ccccc1C(=O)CCc1ccccc1` (stereo not given), the result was inactive.
The value for `O=S(c1cc(Cl)cc(Cl)c1O)c1cc(Cl)cc(Cl)c1O` was “inactive”; that for `OC(CN1CCC(Cc2ccc(F)cc2)CC1)c1ccc(Cl)cc1` (stereo not given) was “inactive”; that for `c1cc(CCCc2ccncc2)ccn1` was “inactive”.
As for `O=C(O)c1ccc(S(=O)(=O)O)cc1C(=O)O`, the outcome was inactive.
Then `CC(=O)c1cccc([N+](=O)[O-])c1`, with “inactive”.
The value for `O=C(OCCCCCCOC(=O)c1ccccc1)c1ccccc1` was “inactive”; that for `CCc1cc(C2=C(C(=O)O)N(c3ccccc3C(F)(F)F)S(=O)(=O)c3ccccc32)cc2c1OCO2` was “inactive”; that for `CC(COCCO)OCCO` (stereo not given) was “inactive”.
With `O=C(CS)Nc1ccccc1`, the outcome was inactive.
For `Cc1ccccc1S(=O)(=O)O`, the result was inactive.
For `O=C(O)c1nc(Cl)c(Cl)c(Cl)c1Cl`, the compound was classed as inactive.
Turning to `CC(C)Nc1ccc(NC(C)C)c2c1C(=O)c1ccccc1C2=O`, the outcome was inactive.
The value for `c1ccc(-c2ccccn2)nc1` was “inactive”; that for `CN1CCN(C(c2ccccc2)c2ccccc2)CC1` was “inactive”.
